Data on 39 molecules can be found in PubChem BioAssay (NCI).

SMILES strings stand for the structures. Compounds without any hit were thinned out: in the full panel of roughly 83,000, 20% have a hit.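 Cells were grown in 96-well plates and exposed to the test compound at a single concentration for 48 hours; results are reported as percent growth, with values below 10 considered active.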 The source made the active and inactive calls.

The first experiment relates to DU-145 prostate. As to the kind of experiment: NCI-60 one-dose screen, 48 h (100 = growth as untreated, 0 = no growth, -100 = all killed). The note with it: 10 µM unless noted.
`C/C=C(\C)C(C(=O)NC1CCCCC1)N(C(=O)C1CCc2cc(F)ccc2O1)c1ccc(Cl)cc1` (stereo not drawn): the growth is 108% (inactive).
The same measure, in the same setting: the value for `N=C(N)c1ccc(-c2cc(Cl)cc(Cl)c2)cn1` was 99.5% (inactive); that for `COc1ccc(-c2cc(-c3ccccc3)nc(SCCCC(=O)NO)n2)cc1OC` was 1.4% (active); that for `CCC(C)/C(=C\C#N)NCCCN/C(=C/C#N)C(C)CC` (stereo not drawn) was 122% (inactive).
Still for that read-out and setting: to `CC1=C(C#N)C(=O)NC(C)C1` (stereo not drawn) belongs 111% (inactive); to `COc1cccc(/C=C2\Oc3cc(OCCCN4CCCC4)ccc3C2=O)c1OC`, 106% (inactive).
The same measure, in the same setting: to `COc1cc(C2C3=C(COC3=O)Nc3cc4c(cc32)CCC4)cc2c1OCO2` (stereo not drawn) belongs -0.3% (active).
For the molecule `CCN(CC)c1ccc(/C=C2\Oc3ccc(O)c(I)c3C2=O)cc1`, the growth was 87% (inactive).
The same measure, in the same setting: the value for `C=C(C)[C@@H]1CC[C@]2(C(=O)O)CC[C@]3(C)[C@H](CC[C@@H]4[C@@]5(C)C[C@@H](CC#Cc6ccc(C(F)(F)F)cc6)[C@H](O)C(C)(C)[C@@H]5CC[C@]43C)[C@@H]12` was 22.6% (inactive); that for `COc1ccc2c(c1)[nH]c(=O)c1c3cccc(F)c3cn21` was 9.01% (active); that for `CCOC(=O)C1=C(C)NC(C)=C(C(=O)OCC)C1(C)C` was 123% (inactive).
`COc1cccc(/C=C/C(=O)Nc2cc(OC)c3c(c2)OCO3)c1`: the growth is 94.7% (inactive).
Still for that read-out and setting: to `COc1cccc(-c2nc3sccn3c2-c2ccnc(NCCCNS(=O)(=O)c3ccc(F)cc3)c2)c1` belongs 34% (inactive).
Same read-out and setting: to `COc1ccc(S(=O)(=O)Nc2cc(/C=C\c3cc(OC)c(OC)c(OC)c3)cc(OC)c2OC)cc1` belongs -0.291% (active).
The same measure, in the same setting: to `Cc1ccc(C(=O)NCCCNc2nccc(-n3ccc4cccnc43)n2)cc1` belongs 96.5% (inactive).
For the molecule `N/C(=N\C(N)=N\c1nc2ccccc2s1)c1ccncc1`, the growth was 91.1% (inactive).
Still for that read-out and setting: to `COC(=O)c1nc(-c2ccccc2)oc1S(=O)(=O)N1CCN(c2cccc(Cl)c2)CC1` belongs 92.7% (inactive); to `CCCCCCCCC(C)OC(=O)c1nn(C(C)=O)c2ccccc12` (stereo not drawn), 110% (inactive).
On the same count and under the same terms, to `Cc1ccc(N2CCN(C(C)C(N)=O)CC2)cc1` (stereo not drawn) belongs 116% (inactive); to `COc1ccc(S(=O)(=O)NCCCNc2nccc(-c3c(-c4cccc([N+](=O)[O-])c4)nc4sccn34)n2)cc1`, 51.6% (inactive); to `COc1ccc(-n2c(=S)sc3c(Cl)nc(C)nc32)c(OC)c1`, 6.39% (active).
The same measure, in the same setting: to `N[C@@H]1CCN(C(=O)c2cc3cc(Cl)c(F)c(F)c3[nH]2)C1` belongs 102% (inactive); to `C=C[C@@H]1C[C@@H]2Cc3cc(F)ccc3N1O2`, 112% (inactive); to `CCCCN(CCCC)C(=O)CC`, 112% (inactive).
Take `CC12CCC3C4(C)COC(c5ccco5)OC4CCC3(C)C1CC(C1=CCOC1=O)O2` (stereo not drawn): the growth is 107% (inactive).
For `CCCCN(CCCC)C(=N)c1ccnc2ccccc12`, the growth is 117% (inactive).
As to `C=C1C(=O)O[C@H]2[C@H]1CC/C(Cn1cc(CNC(=O)c3cc4ccccc4[nH]3)nn1)=C\CC[C@@]1(C)O[C@@H]21`, the growth was 52.2% (inactive).
On the same count and under the same terms, to `NC(=O)CCCN1C/C(=C\c2ccccc2)C(=O)c2ccccc21` belongs 102% (inactive); to `COc1cc(/C=C/C(=O)N2CCN(C(=O)/C=C/c3cc(OC)c(OC)c(OC)c3)CC2)cc(OC)c1OC`, 109% (inactive).
Still for that read-out and setting: to `COc1ccc(Nc2ncccc2C(=O)NCc2cn(Cc3cccc(Oc4ccccc4)c3)nn2)cc1` belongs 46.1% (inactive); to `c1ccc(-c2nnc(-c3ccccn3)s2)nc1`, 110% (inactive).
Same read-out and setting: the value for `C=C1CCC2C(C)(CO)C(O)CCC2(C)C1CC(NCc1ccccc1)C1=CCOC1=O` (stereo not drawn) was 104% (inactive); that for `CCCCCCCCCCCC(=O)NCCC[N+](C)(C)CC(=O)[O-]` was 101% (inactive).
For `CC(C)CSc1nc(NN)c(C#N)c(-c2ccc(F)cc2)n1`, the growth was 66.5% (inactive).
On the same count and under the same terms, to `O=c1[nH]c(-c2ccccc2)nc(CN2CCCCC2)c1O` belongs 113% (inactive); to `Cc1ccc(S(=O)(=O)Nc2c(Br)cc(Br)cc2C(N)=O)cc1`, 113% (inactive); to `Nc1nc(-c2ccccc2)c(CCCOc2ccc(NC(=O)CBr)cc2)c(=O)[nH]1`, 104% (inactive).
On the same count and under the same terms, the value for `Nc1cccc(-c2nc3sccn3c2-c2ccnc(NCCNS(=O)(=O)c3ccc(C(F)(F)F)cc3)n2)c1` was 43.4% (inactive).
On the same count and under the same terms, to `Cc1ccc(-c2nc(C#N)c(S(=O)(=O)n3nc(-c4ccccc4)cc3N)o2)cc1` belongs 105% (inactive).

For a further experiment, the system named is K-562 leukemia. Described as above. Conditions: 10 µM unless noted.
As for `C/C=C(\C)C(C(=O)NC1CCCCC1)N(C(=O)C1CCc2cc(F)ccc2O1)c1ccc(Cl)cc1` (stereo not drawn), the growth is 99.7% (inactive).
Same read-out and setting: the value for `N=C(N)c1ccc(-c2cc(Cl)cc(Cl)c2)cn1` was 17.5% (inactive); that for `COc1ccc(-c2cc(-c3ccccc3)nc(SCCCC(=O)NO)n2)cc1OC` was 3.02% (active); that for `CCC(C)/C(=C\C#N)NCCCN/C(=C/C#N)C(C)CC` (stereo not drawn) was 98.8% (inactive).
The same measure, in the same setting: to `CC1=C(C#N)C(=O)NC(C)C1` (stereo not drawn) belongs 116% (inactive).
The same measure, in the same setting: the value for `COc1cccc(/C=C2\Oc3cc(OCCCN4CCCC4)ccc3C2=O)c1OC` was 73% (inactive); that for `COc1cc(C2C3=C(COC3=O)Nc3cc4c(cc32)CCC4)cc2c1OCO2` (stereo not drawn) was 14.1% (inactive).
As to `CCN(CC)c1ccc(/C=C2\Oc3ccc(O)c(I)c3C2=O)cc1`, the growth is 12.5% (inactive).
Take `C=C(C)[C@@H]1CC[C@]2(C(=O)O)CC[C@]3(C)[C@H](CC[C@@H]4[C@@]5(C)C[C@@H](CC#Cc6ccc(C(F)(F)F)cc6)[C@H](O)C(C)(C)[C@@H]5CC[C@]43C)[C@@H]12`: the growth was 7.68% (active).
Turning to `COc1ccc2c(c1)[nH]c(=O)c1c3cccc(F)c3cn21`, the growth was 36.4% (inactive).
Same read-out and setting: the value for `CCOC(=O)C1=C(C)NC(C)=C(C(=O)OCC)C1(C)C` was 89.9% (inactive); that for `COc1cccc(/C=C/C(=O)Nc2cc(OC)c3c(c2)OCO3)c1` was 92.1% (inactive); that for `COc1cccc(-c2nc3sccn3c2-c2ccnc(NCCCNS(=O)(=O)c3ccc(F)cc3)c2)c1` was 17.8% (inactive).
Still for that read-out and setting: to `COc1ccc(S(=O)(=O)Nc2cc(/C=C\c3cc(OC)c(OC)c(OC)c3)cc(OC)c2OC)cc1` belongs 7.33% (active); to `Cc1ccc(C(=O)NCCCNc2nccc(-n3ccc4cccnc43)n2)cc1`, 92.1% (inactive); to `N/C(=N\C(N)=N\c1nc2ccccc2s1)c1ccncc1`, 13.1% (inactive).
Regarding `COC(=O)c1nc(-c2ccccc2)oc1S(=O)(=O)N1CCN(c2cccc(Cl)c2)CC1`, the growth was 38.8% (inactive).
Same read-out and setting: to `CCCCCCCCC(C)OC(=O)c1nn(C(C)=O)c2ccccc12` (stereo not drawn) belongs 106% (inactive); to `Cc1ccc(N2CCN(C(C)C(N)=O)CC2)cc1` (stereo not drawn), 114% (inactive).
Same read-out and setting: to `COc1ccc(S(=O)(=O)NCCCNc2nccc(-c3c(-c4cccc([N+](=O)[O-])c4)nc4sccn34)n2)cc1` belongs 28.7% (inactive); to `COc1ccc(-n2c(=S)sc3c(Cl)nc(C)nc32)c(OC)c1`, 2.62% (active).
With `N[C@@H]1CCN(C(=O)c2cc3cc(Cl)c(F)c(F)c3[nH]2)C1`, the growth was 83.4% (inactive).
On the same count and under the same terms, to `C=C[C@@H]1C[C@@H]2Cc3cc(F)ccc3N1O2` belongs 95.7% (inactive); to `CCCCN(CCCC)C(=O)CC`, 101% (inactive).
Same read-out and setting: to `CC12CCC3C4(C)COC(c5ccco5)OC4CCC3(C)C1CC(C1=CCOC1=O)O2` (stereo not drawn) belongs 92.6% (inactive); to `CCCCN(CCCC)C(=N)c1ccnc2ccccc12`, 110% (inactive).
Turning to `C=C1C(=O)O[C@H]2[C@H]1CC/C(Cn1cc(CNC(=O)c3cc4ccccc4[nH]3)nn1)=C\CC[C@@]1(C)O[C@@H]21`, the growth is 2.12% (active).
On the same count and under the same terms, the value for `NC(=O)CCCN1C/C(=C\c2ccccc2)C(=O)c2ccccc21` was 97.1% (inactive); that for `COc1cc(/C=C/C(=O)N2CCN(C(=O)/C=C/c3cc(OC)c(OC)c(OC)c3)CC2)cc(OC)c1OC` was 98.7% (inactive).
Still for that read-out and setting: the value for `COc1ccc(Nc2ncccc2C(=O)NCc2cn(Cc3cccc(Oc4ccccc4)c3)nn2)cc1` was 33.6% (inactive); that for `c1ccc(-c2nnc(-c3ccccn3)s2)nc1` was 93.9% (inactive); that for `C=C1CCC2C(C)(CO)C(O)CCC2(C)C1CC(NCc1ccccc1)C1=CCOC1=O` (stereo not drawn) was 101% (inactive).
On to `CCCCCCCCCCCC(=O)NCCC[N+](C)(C)CC(=O)[O-]`, for which the growth is 83.3% (inactive).
Same read-out and setting: to `CC(C)CSc1nc(NN)c(C#N)c(-c2ccc(F)cc2)n1` belongs 58.8% (inactive); to `O=c1[nH]c(-c2ccccc2)nc(CN2CCCCC2)c1O`, 112% (inactive).
On the same count and under the same terms, the value for `Cc1ccc(S(=O)(=O)Nc2c(Br)cc(Br)cc2C(N)=O)cc1` was 119% (inactive); that for `Nc1nc(-c2ccccc2)c(CCCOc2ccc(NC(=O)CBr)cc2)c(=O)[nH]1` was 94.3% (inactive).
Same read-out and setting: the value for `Nc1cccc(-c2nc3sccn3c2-c2ccnc(NCCNS(=O)(=O)c3ccc(C(F)(F)F)cc3)n2)c1` was 47.2% (inactive); that for `Cc1ccc(-c2nc(C#N)c(S(=O)(=O)n3nc(-c4ccccc4)cc3N)o2)cc1` was 13.3% (inactive).
